Structures are written as SMILES. Hit rate of the full screen: of about 360,000 compounds, about 25,000 (6.9%) were called active. Entries that show only a call come without a potency. Not shown: some 9% with an inconclusive outcome. This is one part of a sample in which actives are shown more often than they occur. A number with no mark means an inactive call. The call rests on the fitted dose curve; in most records, active means well fitted inhibition curve with a large enough effect; inconclusive means small, poorly fitted or top-dose-only effect; inactive means flat fitted curve, though single readings scatter.
Potency means the concentration at half of the fitted maximal effect.

The target in the assay is Luciferin 4-monooxygenase (Photinus pyralis) (UniProt P08659). Put plainly: qHTS profiling assay for firefly luciferase inhibitor/activator using purifed enzyme and Km concentrations of substrates (counterscreen for miR-21 project). Further: nearly all actives have a fitted effect of over 55% in size. The conditions noted are these: purified FLuc, luminescence inhibition; series mostly up to 57.5 µM. In a few lines: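 Biochemical qHTS of compounds, final roughly 60 µM downward over six points, against 10 nM purified firefly luciferase using Km concentrations of substrates (10 uM D-luciferin, 10 uM ATP) in Tris acetate pH 7.5 buffer; luminescence output.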
Sequence of Luciferin 4-monooxygenase (Photinus pyralis) (P08659 whole entry, looked up): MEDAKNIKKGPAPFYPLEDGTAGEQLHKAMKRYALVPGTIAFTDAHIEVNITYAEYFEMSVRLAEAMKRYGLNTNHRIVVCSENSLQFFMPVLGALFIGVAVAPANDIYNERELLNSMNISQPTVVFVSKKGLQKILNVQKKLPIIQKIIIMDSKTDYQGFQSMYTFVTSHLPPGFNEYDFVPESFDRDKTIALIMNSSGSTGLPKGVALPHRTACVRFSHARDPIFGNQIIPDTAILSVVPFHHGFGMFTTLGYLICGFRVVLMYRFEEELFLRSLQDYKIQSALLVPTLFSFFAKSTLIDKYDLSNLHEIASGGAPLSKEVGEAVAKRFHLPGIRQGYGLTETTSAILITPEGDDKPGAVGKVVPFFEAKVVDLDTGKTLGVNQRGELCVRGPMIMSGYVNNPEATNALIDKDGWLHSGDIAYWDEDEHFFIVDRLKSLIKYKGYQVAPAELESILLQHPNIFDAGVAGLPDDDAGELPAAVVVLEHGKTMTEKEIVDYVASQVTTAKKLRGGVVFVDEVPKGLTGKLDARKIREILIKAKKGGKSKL
Background: qHTS replaces the single test concentration by a dilution series.
As to `Nc1c(-c2ccc(F)cc2)cnn1C1CCS(=O)(=O)C1` (stereo not drawn), the Potency result is “inactive”.
For the molecule `O=c1cccc(-c2ccc(Br)cc2)o1`, the activity change, negative = inhibition is 3.87% [at 2.3 µM].
In the case of `CC(=NCc1ccco1)c1c(C(F)(F)F)[nH]n(-c2nc3ccccc3s2)c1=O`, the Potency was 7.57 µM (active).
On to `CCc1ccc(NC(=O)Cn2ncn3c(cc4ccccc43)c2=O)cc1`, for which the Potency entry was “inactive”.
For `O=S(=O)(c1ccc(SCc2ccc(Br)cc2)nc1)N1CCOCC1`, the Potency entry is “inactive”.
Same read-out and setting: the value for `Cc1ccc(SCCC(=O)NCc2ccccn2)cc1` was “inactive”.
The same measure, in the same setting: the value for `Cn1c(-c2ccc(F)cc2)cc2onc(-c3ccccc3Cl)c2c1=O` was 2.13 µM (active); that for `O=C(N/N=C/c1ccc(OCC2COCCO2)cc1)c1ccc(Br)cc1` (stereo not drawn) was “inactive”.
On to `CCn1c2c(c(=O)n3ncc(C(=O)N4CCN(c5ccccc5)CC4)c13)CN(Cc1ccc(OC)cc1)CC2`, for which the Potency result is “inactive”.
Regarding `CCOc1ccccc1/C=N/Nc1nc2ccccc2o1`, the Potency result was “inactive”.
In the case of `Cc1cccc(N2CCN(C(=O)c3cc4c(=O)oc5ccccc5c4s3)CC2C)c1` (stereo not drawn), the Potency result is “inactive”.
Still for that read-out and setting: the value for `COc1ccc(-c2cc(-c3nc(-c4cc(OC)c(OC)c(OC)c4)no3)[nH]n2)c(OC)c1` was “inactive”; that for `Cc1sc2ncnc(SCC(=O)Nc3ccc(CN4CCCC4)cc3)c2c1C` was “inactive”.
With `Cc1c(C(=O)Nc2cccc(-c3nnc4n3CCCCC4)c2)oc2ccccc12`, the Potency was 19 µM (active).
Consider `CCOC(=O)N1CCN(Cc2nnc(-c3ccccc3Cl)o2)CC1`, for which the Potency result is “inactive”.
On to `CCOc1ccc(NC(=O)Cn2cc(C(=O)c3ccc(C)cc3)c(=O)c3cc4c(cc32)OCCO4)cc1`, for which the Potency result was “inactive”.
As to `COc1ccc2[nH]c3c(c2c1)CCN(C(=O)CCC1CCCC1)C3c1ccc(F)cc1` (stereo not drawn), the Potency result is “inactive”.
Same read-out and setting: the value for `COc1ccccc1CNC(=O)NCc1noc2ccc(C)cc12` was “inactive”; that for `Cn1c(=O)sc2cc(NS(=O)(=O)c3ccc(C(C)(C)C)cc3)ccc21` was “inactive”.
For the molecule `Cc1c(C(=O)Nc2ccccn2)oc2ccc(Br)cc12`, the Potency is 2.13 µM (active).
In the case of `COc1ccc(-c2ccc(=O)n(CC(=O)Nc3ccc(Br)cc3F)n2)cc1`, the Potency entry was “inactive”.
Still for that read-out and setting: the value for `CCc1ccccc1N1CC(c2nc3ccccc3n2CCCCOc2ccccc2)CC1=O` (stereo not drawn) was “inactive”; that for `CCOC(=O)c1ccc(CS(=O)c2ccc(Cl)cc2)o1` (stereo not drawn) was “inactive”; that for `O=C(CNC(=O)C1COc2ccccc2O1)N/N=C/c1cc(Br)c(O)c(Br)c1` (stereo not drawn) was “inactive”.
Consider `Cc1ccc(C(=O)COC(=O)c2cccc(N3C(=O)c4c(C)nc5ccccc5c4C3=O)c2)cc1C`, for which the Potency is 2.69 µM (active).
Regarding `COc1ccc(CCNC(=O)c2ccc(CSCc3ccc(C)cc3)o2)cc1OC`, the Potency entry was “inactive”.
As for `COc1cc2c(cc1OC)CN(CC(=O)Nc1ccc(F)cc1)CC2`, the Potency entry is “inactive”.
For `O=C(/C(=C/c1cccc(Cl)c1)c1nc2ccccc2[nH]1)c1ccccc1`, the Potency entry was “inactive”.
With `COc1ccc(CCNC(=O)c2ccc(-n3c(C)cc4c3CCCC4)cc2)cc1OC`, the Potency result is “inactive”.
On to `CCOC(=O)c1cc(OC(=O)c2ccccc2Cl)n(-c2ccccc2)n1`, for which the Potency result is “inactive”.
For the molecule `CCc1ccc(CNC(=O)c2ccc(CS(=O)c3ccc(Br)cc3)o2)cc1` (stereo not drawn), the Potency result was “inactive”.
For the molecule `COc1ccc(-c2nc(S(=O)(=O)c3ccccc3)c(N3CCCCC3)o2)cc1`, the Potency result was “inactive”.
Turning to `CCOC(=O)CSc1nc2ccc(C)cc2[nH]1`, the Potency was 16.9 µM (active).
With `Cc1nnc(SCC(=O)NCCOc2ccc(Cl)cc2)n1-c1ccccc1`, the Potency result was “inactive”.
Turning to `CC(NS(=O)(=O)c1ccc(Cl)cc1)C(=O)Nc1ccc2c(c1)OCCO2` (stereo not drawn), the Potency entry was “inactive”.
As for `O=C(N/N=C/c1ccc([N+](=O)[O-])cc1)c1c[nH]c2ccccc12`, the Potency entry was “inactive”.
On to `CCOc1cc(/C=N/NC(=O)c2cc(-c3ccccc3)nc3ccccc23)ccc1O`, for which the Potency was 16.9 µM (active).
For `COc1ccc(C(CNC(=O)c2cc3c(s2)CCCC3)N2CCOCC2)cc1` (stereo not drawn), the Potency result was “inactive”.
`Cc1ccc2c(c1)N(C(=O)Nc1ccc(Br)cc1F)CCO2`: the Potency entry was “inactive”.
Regarding `CCOc1ccccc1C(=O)Nc1ccc2c(c1)N(C)C(=O)c1ccccc1S2`, the Potency entry was “inactive”.
As for `CC(C)OCCCNC(=O)c1cc(Sc2ccc(F)cc2)nc2ccccc12`, the Potency result was “inactive”.
As to `CSc1nc2ccc(NC(=O)c3c(F)cccc3F)cc2s1`, the Potency is 19 µM (active).
For `O=C(CSc1nnc(C2CC2)n1Cc1ccccc1)Nc1cccnc1Cl`, the Potency entry is “inactive”.
Regarding `O=C(NCc1ccccc1Cl)c1csc2c1CCCCC2`, the Potency entry is “inactive”.
With `Cc1ccc(-n2ncc3c(NCCCn4ccnc4)ncnc32)cc1Cl`, the Potency was 12 µM (active).
For the molecule `CC(C)C(=O)Nc1nnc(Sc2ccc(N(C)C)cc2)s1`, the Potency entry is “inactive”.
Same read-out and setting: the value for `CCn1ccnc1CN(C)C(=O)c1cc(COc2ccc(-n3cncn3)cc2)on1` was “inactive”; that for `COC(=O)c1ccc(NC(=O)c2cccc3c2C(=O)N(C2CCCCC2)C3)cc1` was “inactive”.
As for `COc1ccc(OC)c(/C=C/C(=O)c2ccc3c(c2)OCO3)c1`, the Potency is 4.78 µM (active).
As to `CCOc1ccc(NS(=O)(=O)c2ccc(Cl)c(C(=O)N(C)Cc3cccnc3)c2)cc1`, the Potency entry is “inactive”.
In the case of `COCCNC(=O)Nc1ccc2nc(-c3ccco3)c(-c3ccco3)nc2c1`, the Potency was 21.3 µM (active).
For the molecule `CCN(CC)C(=O)CSc1nc2cc3c(cc2c(=O)n1CCCC(=O)NCc1ccc2c(c1)OCO2)OCO3`, the Potency entry was “inactive”.
For the molecule `Cc1csc2nc(COc3ccc(NC(=O)COc4ccccc4)cc3)cc(=O)n12`, the Potency entry was “inactive”.
Consider `CC1=C(C(=O)OCc2ccc(C)cc2)C(c2c(Cl)cccc2Cl)CC(=O)N1` (stereo not drawn), for which the Potency entry is “inactive”.
Still for that read-out and setting: the value for `COCCCNC(=O)c1c(NC(=O)c2cc(=O)c3cc(C)c(C)cc3o2)sc2c1CCCC2` was “inactive”.
As to `N/C(=N\OC(=O)c1cc(-c2ccccc2)nc2ccccc12)c1ccncc1`, the Potency was 21.3 µM (active).
Same read-out and setting: the value for `NC(=O)CSc1nc2c(oc3ccccc32)c(=O)n1Cc1ccccc1` was “inactive”; that for `O=C(Nc1cc(Cl)cc(Cl)c1)c1ccc2c(c1)N(Cc1cccc(Cl)c1)C(=O)c1ccccc1S2=O` (stereo not drawn) was “inactive”.
Same read-out and setting: the value for `COc1ccc(C2=Nc3cc(C)ccc3OC2)cc1` was 0.379 µM (active).
As to `Cc1ccc(-c2nn(CCC(=O)Nc3ccc(Cl)c(Cl)c3)c(=O)c3ccccc23)cc1`, the Potency entry was “inactive”.
Regarding `O=C1c2cccc3c([N+](=O)[O-])ccc(c23)C(=O)N1CC1CCCO1` (stereo not drawn), the Potency result is “inactive”.
Turning to `Cc1cc(C(=O)COC(=O)CCCN2C(=O)c3ccccc3C2=O)c(C)n1C`, the Potency is 23.9 µM (active).
Take `CC1=C(C(=O)Nc2ccccc2)C(c2cccs2)C(C#N)=C(SCC#N)N1` (stereo not drawn): the Potency entry was “inactive”.
In the case of `COc1ccc2c(Cl)c(C(=O)NCc3ccco3)sc2c1`, the Potency was 10.7 µM (active).
Take `COc1cccc(NC(=O)NCCN2CCCCC2)c1`: the Potency result was “inactive”.
On to `O=c1c2cccnc2n(Cc2cccc(F)c2)c(=O)n1Cc1ccccc1Cl`, for which the Potency result was “inactive”.
As to `O=[N+]([O-])c1cc(-c2nc(-c3ccccc3)no2)ccc1NCc1ccco1`, the Potency entry is “inactive”.
Regarding `Cc1ccc(C)c(NC(=O)CSC2=Nc3ccccc3N=C(c3ccc(F)cc3)C2)c1`, the Potency result is “inactive”.
Still for that read-out and setting: the value for `CCC1CN(S(=O)(=O)c2cc(-c3cc(C)no3)ccc2C)c2cc(C)ccc2O1` (stereo not drawn) was “inactive”; that for `CC(C)(C)OC(=O)N[C@H](C(=O)OC(C)(C)C)c1ccc(Br)cc1` was “inactive”.
For the molecule `COc1ccc(CNC(=O)c2ccc(Br)s2)cc1OC`, the Potency result is “inactive”.
Consider `CCN(CC)S(=O)(=O)c1ccc2c(c1)c(=O)c(C(=O)N1CCN(c3cccc(Cl)c3)CC1)cn2C`, for which the Potency entry is “inactive”.
On the same count and under the same terms, the value for `Cc1cc(NC(=O)COc2ccccc2C#N)no1` was 12 µM (active).
`CN(Cc1nc2ccc(F)cc2[nH]1)Cc1nc(CC2CC2)no1`: the Potency result was “inactive”.
Still for that read-out and setting: the value for `CC1C/C(=N/NC(=O)c2cccs2)CC(C)(C)C1` (stereo not drawn) was “inactive”.
In the case of `C/C(=N\NC(=O)CC(C)C)c1c(C(F)(F)F)[nH]n(-c2nc3ccccc3s2)c1=O`, the Potency was 5.36 µM (active).
On to `O=C(c1cn(-c2ccccc2)nc1-c1cccnc1)N1CCN(S(=O)(=O)c2ccccc2F)CC1`, for which the Potency result is “inactive”.
Still for that read-out and setting: the value for `N#Cc1cccc(OC(=O)c2ccc3c(=O)n4c(nc3c2)CCC4)c1` was “inactive”; that for `O=C(CSc1nnnn1C1CCCC1)N1CCCCC1` was 19 µM (active).
As for `COc1cc2c(=O)c(S(=O)(=O)c3ccc(C(C)C)cc3)cn(Cc3ccccc3C)c2cc1OC`, the Potency entry is “inactive”.
As for `CC1CCN(C(=S)c2ccc(-c3ccc(Cl)cc3Cl)o2)CC1`, the Potency was 12 µM (active).
`CCOc1ccc(CNC(=O)c2ccc3nc(CC)c(CC)nc3c2)cc1OC`: the Potency entry was “inactive”.
`CC(C)NS(=O)(=O)c1ccc(NC(=O)C2CCCCC2)cc1`: the Potency result was “inactive”.
Take `O=C(CN1C(=O)NC2(CCCCCC2)C1=O)NCc1cccs1`: the Potency entry is “inactive”.
On to `Cc1cc(C(=O)O)ccc1[N+](=O)[O-]`, for which the Potency result was “inactive”.
For `NS(=O)(=O)c1ccc(CCNS(=O)(=O)c2cccc3cccnc23)cc1`, the Potency entry is “inactive”.
Regarding `COC(=O)c1ccc(OC(=O)c2cnccn2)cc1`, the Potency result is “inactive”.
As for `Cc1noc2ncnc(NCc3ccccc3Cl)c12`, the Potency result is “inactive”.
In the case of `O=C(NCc1ccc2c(c1)CCN2C(=O)c1ccccc1)c1ccccc1`, the Potency result was “inactive”.
For `CCCCSc1nc2ccccc2[nH]1`, the Potency was 16.9 µM (active).
For the molecule `O=C(CSc1ncnc2sccc12)N1CCN(C(=O)c2cccs2)CC1`, the Potency entry is “inactive”.
Consider `CCOC(=O)c1c(N)n(-c2cccc(C)c2C)c2nc3ccccc3nc12`, for which the Potency result is “inactive”.
Take `COc1ccc(-c2nnc3ccc(SCc4ccccc4)nn23)cc1`: the Potency result was “inactive”.
Turning to `O=C(Nc1cccnc1)c1cc([N+](=O)[O-])ccc1Cl`, the Potency result was “inactive”.
`Cc1ccccc1NC(=O)C1CCN(C(=O)NC2CCCCC2)CC1`: the Potency entry was “inactive”.
In the case of `CCN(CC)C(=O)CS(=O)CC(=O)Nc1cc(OCCOC)c(Cl)cc1Cl` (stereo not drawn), the Potency result was “inactive”.
Same read-out and setting: the value for `O=C(NC1CC1)c1ccc(-c2ccccc2)cc1` was 16.9 µM (active).
`CCOC(=O)c1ccc(NC(=O)c2ncn(-c3ccccc3)n2)cc1`: the Potency entry is “inactive”.
Still for that read-out and setting: the value for `COC(=O)c1ccc(C(=O)OC)c(NC(=S)N2CCN(c3ccc(F)cc3)CC2)c1` was “inactive”; that for `Fc1ccc(-c2nc(Nc3cccc(Cl)c3)nc3c2COc2ccccc2-3)cc1` was “inactive”; that for `O=C(O)Cc1ccc(NC(=O)Nc2cccc3ccccc23)cc1` was “inactive”.
`CN(CC(=O)Nc1c(Cl)cccc1Cl)C(=O)CC1OC(=O)c2ccccc21` (stereo not drawn): the Potency entry was “inactive”.
As to `COc1cc(Cl)c(NC(=O)C(NS(=O)(=O)c2cccs2)C(C)C)c(OC)c1` (stereo not drawn), the Potency entry was “inactive”.

Source of the values: PubChem BioAssay AID588342 (National Center for Advancing Translational Sciences (NCATS), 2011).
